Source: PubChem BioAssay (NCATS)
Where “and” joins values, the source holds several entries; their conditions need not be identical. Equal entries are not always repeated. Results filed as inconclusive are left out. Where a call stands in place of a potency, no number is given. A number with no mark means an inactive call. Calls of active or inactive are those of the source. Calls follow the shape of the dose curve; as a rule, active = well fitted cell-killing curve with a large enough effect; inconclusive = small, poorly fitted or top-dose-only effect, or effect the other way; inactive = no such curve, though single readings can be large or run the other way.

Experiments:
[1] = Viability qHTS for spleen associated tyrosine kinase inhibitor (SYKi) naive MV4-11 cells (AID 1963823); also: nearly all actives have a fitted effect of over 40% in size
In short: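 CellTiter-Glo luminescence, 10 min room-temperature incubation, gave viability. Cells: naive MV4-11 (500/well), treated 72 hr at 37 C, 5% CO2.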

[2] = Viability qHTS for spleen associated tyrosine kinase inhibitor (SYKi) drug resistant MV4-11 cells (AID 1963824); also: nearly all actives have a fitted effect of over 35% in size
In short: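 SYK-inhibitor-resistant MV4-11 AML cells were seeded at 500 per well onto compound and cultured 72 hours (37 °C, 5% CO2). CellTiter-Glo was then added, and after 10 min at room temperature, luminescence gave viability.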
Potency is read from the fitted curve at half-maximal effect.

Compound	Potency [1]	Potency [2]	viability (% of control) [1]	viability, % of control [2]
CNC(=O)O[C@H]1COc2ccc(N3CCN(C4COC4)CC3)cc2[C@@H]1NC(=O)c1ccc(F)cc1	inactive	inactive		
CC[C@@H]([C@H](C)O)n1ncn(-c2ccc(N3CCN(c4ccc(OC[C@@H]5CO[C@@](Cn6cncn6)(c6ccc(F)cc6F)C5)cc4)CC3)cc2)c1=O	11.9 µM (active)	6.68 µM (active)		
COC(=O)C1=CO[C@@H](O[C@@H]2O[C@H](CO)[C@@H](O)[C@H](O)[C@H]2O)[C@H]2[C@@H]1C=C[C@@]21C=C([C@H](C)O)C(=O)O1	inactive	inactive		
CC(=O)c1c(O)cc(O[C@@H]2O[C@H](CO)[C@@H](O)[C@H](O)[C@H]2O)cc1O	inactive	inactive		
C/C1=C\[C@H]2OC(=O)[C@@H](C)[C@@H]2CC/C(C(=O)O)=C/CC1	inactive	inactive		
C[C@H](O)[C@H](O)[C@H]1CNc2nc(N)[nH]c(=O)c2N1	inactive	inactive		
CC(C)=CCC[C@](C)(O)[C@H]1CC[C@]2(C)[C@@H]1[C@H](O)CC1[C@@]3(C)CC[C@H](O)C(C)(C)C3[C@@H](O[C@@H]3O[C@H](CO)[C@@H](O)[C@H](O)[C@H]3O[C@@H]3OC[C@@H](O)[C@H](O)[C@H]3O)C[C@]12C (stereo partly specified)	inactive	inactive		
CC(=O)OC[C@]12[C@H](OC(C)=O)C(=O)[C@@H]3[C@@H](OC(C)=O)[C@@]14O[C@@]3(C)COC(=O)c1cccnc1[C@@H](C)[C@H](C)C(=O)O[C@@H]([C@H](O)[C@@H]2OC(C)=O)[C@]4(C)O	inactive	inactive		
C[C@@H]1O[C@@H](O[C@@H]2[C@@H](O)[C@@H](O)[C@H](O[C@@H]3[C@@H](O)[C@@H](O[C@]4(CO)O[C@H](CO)[C@@H](O)[C@@H]4OC(=O)/C=C/c4ccc(O)cc4)O[C@H](CO)[C@H]3OC(=O)/C=C/c3ccc(O)cc3)O[C@H]2C)[C@H](O)[C@H](O)[C@H]1O			81.6% [at 9.25 µM]	117% [at 9.25 µM]
CC(=O)Nc1cccc2c1c(Sc1ccc(Cl)cc1)c(C)n2CC(=O)O	inactive	inactive		
CC(O)C1NC(=O)C2CCCN2C1=O (stereo unspecified)	inactive	inactive		
CN1CCN(c2nc(C3=C(c4c[nH]c5ccccc45)C(=O)NC3=O)c3ccccc3n2)CC1	206 nM (active) and 833 nM (active)	461 nM (active) and 2.35 µM (active)		
COc1cc(C(=O)OCC2=CCC3C(C(=O)O)=COC(O[C@@H]4O[C@H](CO)[C@@H](O)[C@H](O)[C@H]4O)C23)ccc1O (stereo partly specified)	inactive	inactive		
C[C@@H]1O[C@@H](O[C@H]2[C@H](O[C@H]3[C@H](O[C@H]4CC[C@@]5(C)C(CC[C@]6(C)C5CC=C5[C@@H]7CC(C)(C)C[C@@H](O)[C@]7(C)CC[C@]56C)[C@@]4(C)CO)O[C@H](C(=O)O)[C@@H](O)[C@@H]3O)OC[C@H](O)[C@@H]2O)[C@H](O)[C@H](O)[C@H]1O (stereo partly specified)			76.2% [at 9.25 µM]	84.4% [at 9.25 µM]
CNC(=O)c1ccccc1Nc1nc(Nc2ccc3c(c2OC)CCCC(N2CCN(CCO)CC2)C3)ncc1Cl (stereo unspecified)	0.366 µM (active)	0.731 µM (active)		
CC(=O)O[C@@H]1CC2C(C)(C)C(=O)C=C[C@]2(C)C2CC[C@@]3(C)[C@H](c4ccoc4)OC(=O)[C@H]4O[C@]43[C@@]21C (stereo partly specified)	10 µM (active)	7.09 µM (active)		
Cn1cc(C2=C(c3coc4ccccc34)C(=O)NC2=O)c2cc(Br)ccc21	14.6 µM (active)	7.31 µM (active)		
C=C1C(=O)OC2/C=C(\CO)CC/C=C(\C=O)CC(OC(=O)CC(C)C)C12 (stereo unspecified)	2.27 µM (active)	2.02 µM (active)		
CC(Sc1nc2c(cnn2-c2cccc(Cl)c2)c(=O)[nH]1)C(N)=O (stereo unspecified)	inactive	inactive		
OC[C@@]1(O)CO[C@H](OC[C@H]2O[C@@H](OC(CCCCc3ccc(O)cc3)CCc3ccc(O)cc3)[C@H](O[C@H]3OC[C@](O)(CO)[C@H]3O)[C@@H](O)[C@@H]2O)[C@@H]1O (stereo partly specified)	inactive	inactive		
COCC(c1ccc(C(F)(F)F)cc1)N1CCN(C2(C)CCN(C(=O)c3c(C)ncnc3C)CC2)CC1C (stereo unspecified)	inactive	inactive		
CC(C)C1CCC(C(=O)N[C@@H](Cc2ccccc2)C(=O)O)CC1 (stereo partly specified)	inactive	inactive		
CC1(C)[C@@H](O[C@H]2O[C@H](C(=O)O)[C@@H](O)[C@H](O)[C@H]2O[C@@H]2O[C@H](C(=O)O)[C@@H](O)[C@H](O)[C@H]2O)CC[C@]2(C)[C@H]3C(=O)C=C4[C@@H]5C[C@@](C)(C(=O)O)CC[C@]5(C)CC[C@@]4(C)[C@]3(C)CC[C@@H]12	inactive	inactive		
